This is part of a sample that, as a whole, favours compounds with a hit. Of some 83,000 tested, about 20% had one in any assay.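 Interpretation: 100, growth as untreated; towards 0, rising growth inhibition; 0, no net growth; 0 to -100, cell death. Compounds scoring below 10 were considered active.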 Unmarked numbers belong to inactive results. The source made the active and inactive calls.

One assay concerns HOP-62 NSCLC. As to the kind of experiment: NCI-60 one-dose screen, 48 h (100 = growth as untreated, 0 = no growth, -100 = all killed). Particulars: 10 µM unless noted.
With `c1ccc2sc(SCCCn3ccnc3)nc2c1`, the growth was 99.7%.
For the compound `CCCCCCCCCCCCCCCCCCNC(=O)[C@H]1CSC(c2ccc(OC)c(F)c2)N1` (stereo partly specified), the growth was -82.9% (active).
On the same count and under the same terms, then `O=C(/C=C\c1cccc([N+](=O)[O-])c1)c1ccccc1`, with 90.8%.

In the next assay the test system is NCI-H460 lung. Described as above. To be noted: 10 µM unless noted.
Turning to `O=C1c2cc3c(cc2-c2c1c1cc(Cl)c(Cl)cc1c(=O)n2CCCn1ccnc1)OCO3`, the growth is 6.51% (active).
Turning to `CCCCCCCCOC(=O)CC[C@@H](C)[C@H]1CC[C@H]2[C@@H]3[C@H](OC(=O)CCN)C[C@@H]4C[C@H](OC(=O)CCN)CC[C@]4(C)[C@H]3C[C@H](OC(=O)CCN)[C@]12C`, the growth was 73.7%.
Consider `COc1ccc(-c2cnoc2-c2cc(OC)c3c(c2)OCCO3)cc1`, for which the growth was 3.25% (active).
As to `Cc1nn(-c2ccccc2)c2nc(C)n(-c3ccc(Br)cc3)c(=O)c12`, the growth is 7.92% (active).
Consider `CCN(CC)CC(C)(C)C(=O)/C=C/c1ccccc1`, for which the growth was 32.3%.
On to `Cc1ccc2cnc(N)c(C#Cc3cncc(C(=O)Nc4ccc(CN5CCN(C)CC5)c(C(F)(F)F)c4)c3)c2c1`, for which the growth was -78.8% (active).
As to `C[C@H](CCC(=O)O)[C@H]1CC[C@H]2[C@@H]3CC[C@@H]4/C(=C\c5ccco5)C(=O)/C(=C\c5ccco5)C[C@]4(C)[C@H]3CC[C@]12C`, the growth was 81.9%.
The same measure, in the same setting: then `COc1ccc(-c2cc(-c3ccc(N(C)C)cc3)nc(NC(=O)c3ccncc3)n2)cc1`, with 99.7%; and `COc1ccc2c(c1)C(=O)/C(=C/c1cccc(OCC(=O)Nc3nc4c(s3)CCCC4)c1)O2`, with 71.3%; and `Cc1nc2sc(C(=O)Nc3cccc4c3OCCO4)c(N)c2cc1C(C)O` (stereo unspecified), with 15.8%.
With `CCCCCCNC(=O)Oc1ccc(/C(=C(\C)c2ccccc2)c2ccc(OCCN(CC)CC)cc2)cc1`, the growth is 7.03% (active).
Still for that read-out and setting: under `O=[N+]([O-])c1c(F)cccc1Nc1cccc(F)c1` stands 107%; under `Nc1ccc2c(c1)C(=O)NC2=O`, 103%; under `CC(C)[C@@H]1CC[C@]2(C(=O)NCCCCN=C(N)N)CC[C@]3(C)[C@H](CC[C@@H]4[C@@]5(C)CCC(=O)C(C)(C)[C@@H]5CC[C@]43C)[C@@H]12`, 58.9%.
In the case of `CCc1ccccc1NC(=O)c1sc2nc3c(cc2c1N)C(=O)CCC3`, the growth was 6.42% (active).
Consider `O=C1c2c[n+](Cc3ccccc3)ccc2-c2nc3ccccc3c3ccnc1c23`, for which the growth is -55% (active).
In the case of `CCN(C(=O)CN1CCN(c2cc3c(cc2F)c(=O)c(C(=O)O)cn3CC)CC1)c1nc(-c2ccccc2)cs1`, the growth is 5.71% (active).
Turning to `O=C(Nc1ccc(F)cc1)Nc1ccc(CCO)cc1`, the growth was 106%.
Consider `CCCNc1nc(SC)nc(-c2cccc(N)c2)c1C#N`, for which the growth was 101%.
Same read-out and setting: then `CC/C(=C(\c1ccc(O)cc1)c1ccc(OCCN(C)CCN(C)C(=O)CCCCC(=O)c2c(C)[nH]c(/C=C3\N=C(c4ccc[nH]4)C=C3OC)c2C)cc1)c1ccccc1`, with 76.8%.
Same read-out and setting: then `c1c2c(cc3c1OCO3)Cc1cc3c(cc1Cc1cc4c(cc1C2)OCO4)OCO3`, with 104%.
On the same count and under the same terms, under `C(=N\Nc1nnn(Cc2ccccc2)n1)/c1ccccc1` stands 17.4%; under `NS(=O)(=O)N(c1cc(C(F)(F)F)cc(C(F)(F)F)c1)C1CCN(Cc2ccc(F)cc2)CC1`, 58.4%.
Regarding `CC(=O)Oc1cc2cnc3c4cc(OC(C)=O)c(OC(C)=O)cc4ccc3c2cc1OC(C)=O`, the growth was 9.99% (active).
On the same count and under the same terms, under `O=C1C=CC(Nc2ccccc2[N+](=O)[O-])C1Nc1ccccc1[N+](=O)[O-]` (stereo unspecified) stands 59%.
For `O=C(COCc1c(-c2ccccc2)no[n+]1[O-])Nc1ccc(C(=O)/C=C/c2ccc3c(c2)OCO3)cc1`, the growth was 112%.
For the compound `CCOC(=O)c1c2c(n3ccc(NC(=O)CCN4CCOCC4)cc13)C(=O)c1ncccc1C2=O`, the growth was 11.1%.
As to `COc1cc2c(=O)n(CC3CCCCC3)c3c4cc[nH]c4ncc3c2cc1OC`, the growth is 21.1%.
In the case of `COc1ccc(-c2cc(=O)[nH]c3c(OC)c4ccccc4c(OC)c23)cc1`, the growth is 8.71% (active).
Regarding `Cn1c(=O)c2[nH]c(C(O)C(O)C(O)C(O)CO)nc2n(C)c1=O` (stereo unspecified), the growth is 107%.
Take `C=C1CCC2C3(C)COC(c4ccc(OC)cc4Br)OC3CCC2(C)C1/C=C/C1=CCOC1=O` (stereo unspecified): the growth was 65%.
For the compound `COc1ccc(-c2cn3c(ccc4ccccc43)n2)cc1`, the growth was 97.7%.
Take `Cc1ccc(Nc2c(C(N)=O)cnc3ccc(-c4csc(N)n4)cc23)cc1`: the growth was 100%.
Regarding `CCN(CC)CC#CCOC(=O)[C@]1(C)CCC[C@@]2(C)[C@H]1CC(C=O)=C1C=C(C(C)C)CC[C@@H]12`, the growth is 64%.
Consider `CCCCCCCCCCCCS(=O)CC(C)O` (stereo unspecified), for which the growth is 111%.
`c1ccc2sc(SCCCn3ccnc3)nc2c1`: the growth is 97.8%.
For `CCCCCCCCCCCCCCCCCCNC(=O)[C@H]1CSC(c2ccc(OC)c(F)c2)N1` (stereo partly specified), the growth was -67.8% (active).
As to `O=C(/C=C\c1cccc([N+](=O)[O-])c1)c1ccccc1`, the growth is 87.7%.

These data come from PubChem BioAssay (NCI).
